# Bioassay records: PubChem BioAssay, The Scripps Research Institute Molecular Screening Center
# Fam108B inh – blocks mouse Fam108B hydrolase in RBBP9 counter-screen | 300,000 tested, 0.33% active | inhibition, % at 9.51 µM | recombinant Fam108B, FP-Rh probe fluorescence polarization;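 active = inhibition above the screen mean inhibition plus 3 SD, computed separately per campaign, cut at about 18% in these data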;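 also: inhibitors lower polarization as less probe binds the enzyme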
# PME-1 primary – PME-1 (human) inhibition. Q9Y570. recombinant PME-1, FP-Rh probe fluorescence polarization. inhibition, % at 5.9 µM. 320,000 tested, 0.53% active;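 active = inhibition above the campaign mean of all compounds plus 3 SD, cut at about 26% in these data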;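 also: competitive labeling of PME-1 active site by serine hydrolase directed probe; 0% = PME-1 with DMSO and 100% = wells lacking PME-1 enzyme; inhibitors block probe labeling so polarization falls and inhibition rises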
# Target sequence (Q9Y570 whole entry, looked up): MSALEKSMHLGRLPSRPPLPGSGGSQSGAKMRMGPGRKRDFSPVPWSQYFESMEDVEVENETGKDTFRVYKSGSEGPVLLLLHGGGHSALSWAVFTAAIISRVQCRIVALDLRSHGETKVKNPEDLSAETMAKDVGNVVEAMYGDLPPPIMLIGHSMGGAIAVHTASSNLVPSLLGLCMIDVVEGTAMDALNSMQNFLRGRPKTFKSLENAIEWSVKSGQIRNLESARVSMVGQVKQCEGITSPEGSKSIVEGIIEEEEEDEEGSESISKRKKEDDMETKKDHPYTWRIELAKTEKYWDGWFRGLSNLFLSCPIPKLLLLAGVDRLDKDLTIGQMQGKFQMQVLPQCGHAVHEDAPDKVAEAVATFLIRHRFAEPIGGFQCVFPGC
# LYPLA2 counter – LYPLA2 (human) inhibition in PME1 counter-screen; O95372; recombinant LYPLA2, FP-Rh probe fluorescence polarization; inhibition, % at 5.9 µM; 320,000 tested, 0.38% active;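 active = inhibition above the screen-wide mean plus 3 SD, limit set per campaign, cut at about 26% in these data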;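 also: 0% = LYPLA2 with DMSO and 100% = wells lacking LYPLA2 enzyme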
# LYPLA1 counter – blocks human lysophospholipase 1, a PME1 counter-screen | O75608 | recombinant LYPLA1, FP-Rh probe fluorescence polarization | inhibition, % at 5.9 µM | 320,000 tested, 0.16% active | AID 2174;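 active = inhibition above the mean of all tested compounds plus 3 SD, set per campaign, cut at about 14% in these data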;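 also: inhibitors block serine hydrolase probe labeling of LYPLA1 so polarization falls; 0% = enzyme with DMSO and 100% = wells lacking LYPLA1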
# PREPL inh – inhibitors of human prolyl oligopeptidase-like enzyme PREPL; Q4J6C6; recombinant PREPL, fluorescence polarization activity-based probe; inhibition, % at 5.96 µM; 320,000 tested, 0.68% active; in the data active = inhibition above about 43%;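 also: 0% = enzyme with DMSO and 100% = wells lacking enzyme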
# Starred values were filed as active, the others as inactive; . = no result shown. Most compounds without a hit are left out; they make up all but 1.3% or so of the library.
SMILES,Fam108B inh,PME-1 primary,LYPLA2 counter,LYPLA1 counter,PREPL inh
Nc1ccc(Nc2nc(-c3ccncc3)cs2)cc1,2,7,-5,0,44*
O=C(COC(=O)c1cccc(S(=O)(=O)N2CCOCC2)c1)Nc1ccc2c(c1)OCO2,1,-1,6,1,1
O=C(OCCN(C1=NS(=O)(=O)c2ccccc21)c1ccc(Cl)cc1)c1ccco1,1,27*,-3,-4,5
COc1ccccc1Nc1nc(-c2sc(NC(=O)c3ccc([N+](=O)[O-])cc3)nc2C)cs1,25*,24,-5,-13,11
Fc1cccc2sc(Nc3nc4cc5c(cc4s3)OCCO5)nc12,10,67*,6,-5,15
O=S1(=O)N=C(Nc2ccc(N3CCOCC3)cc2)c2ccccc21,1,6,4,1,10
O=C(NCc1ccccc1)C1CCN(S(=O)(=O)c2ccc(Cl)cc2)CC1,-3,44*,3,-2,-4
O=C(c1cccs1)N1CCC(c2nc3c(nnn3Cc3ccccc3Cl)c(=O)[nH]2)CC1,-1,28*,0,0,3
CC(C)C(=O)Nc1nc2cc3c(cc2s1)OCO3,-3,-4,3,-2,-18
O=C(/C=C1\NC2(CCCC2)Cc2ccccc21)C(=O)N/N=C/c1ccc(O)c(O)c1,11,32*,-7,-13,42
CC(C)Oc1cccc(C(=O)NC(=S)N2CCN(c3ccc(C(F)(F)F)cc3[N+](=O)[O-])CC2)c1,3,0,8,-8,5
COc1cc(C2Nc3cccc4cccc(c34)N2)ccc1OC(C)=O,22*,16,-1,-8,28
O=C(Cc1ccc([N+](=O)[O-])cc1)Nc1ccc(O)cc1C(=O)O,-2,10,0,0,7
O=C(Cn1ccc(NC(=O)OCc2ccccc2)nc1=O)NCc1ccc2[nH]ccc2c1,.,-4,4,-2,13
CCOc1ccc(Nc2nc(Cc3nnc(SCC(=O)NCc4ccco4)n3CC)cs2)cc1,-4,2,1,1,28
COc1cc(/C=N/NC(=S)Nc2cccc(S(=O)(=O)N(C)C)c2)cc(OC)c1O,4,29*,5,-2,37
CCn1cnc2cc([N+](=O)[O-])ccc21,8,0,8,-2,26
O=C(CCNS(=O)(=O)c1cccc2nonc12)N1CCN(c2cccc(Cl)c2)CC1,4,3,48*,3,32
O=C(C[n+]1cccc(NC(=O)c2ccccc2)c1)c1ccccc1,3,-1,10,-5,8
COc1ccc(NC(=O)C2CCN(C(=O)c3cccs3)CC2)cc1OC,2,32*,1,1,-2
O=C(OC[C@H]1O[C@@H](OC(=O)c2cc(O)c(O)c(OC(=O)c3cc(O)c(O)c(O)c3)c2)[C@H](OC(=O)c2cc(O)c(O)c(OC(=O)c3cc(O)c(O)c(O)c3)c2)[C@@H](OC(=O)c2cc(O)c(O)c(OC(=O)c3cc(O)c(O)c(O)c3)c2)[C@@H]1OC(=O)c1cc(O)c(O)c(OC(=O)c2cc(O)c(O)c(O)c2)c1)c1cc(O)c(O)c(OC(=O)c2cc(O)c(O)c(O)c2)c1,65*,26*,17,0,104*
COC(=O)c1cc2c(=O)n3ccccc3nc2n(Cc2cccnc2)c1=N,-7,-4,0,1,4
O=C(COc1ccc([N+](=O)[O-])cc1)N(C1CCCCC1)C1CCS(=O)(=O)C1 (stereo not drawn),-2,-4,-1,3,7
N#Cc1c(Nc2ccc(F)cc2)sc(C(=O)c2ccccc2)c1N,1,7,4,-4,5
COc1cccc(C(=O)Oc2ccc(/C=N/Nc3ccc(C(=O)O)cc3)cc2OC)c1,14,32*,10,-1,8
SMILES,Fam108B inh,PME-1 primary,LYPLA2 counter,LYPLA1 counter,PREPL inh
COc1ccccc1Nc1ncc(C(=O)N2CCC(C(N)=O)CC2)c2ccccc12,-3,0,0,1,-8
COc1cc(/C=C2/C(=O)NN(c3ccc(F)cc3)C2=O)cc(Cl)c1O,-4,2,2,-1,0
S=C(N/N=C/c1ccc2c(c1)OCO2)NC1CC2CCC1C2 (stereo not drawn),-3,6,-2,-3,5
Fc1ccc(C2=Nc3cccc4cccc(c34)N2)cc1,7,3,-2,-2,10
CC(C)(C)c1ccc(Cn2nnc3c(=O)[nH]c(C4CCCN(C(=O)Cc5cccs5)C4)nc32)cc1 (stereo not drawn),-1,3,-3,1,8
O=S(=O)(c1ccccc1)N(CC(O)COc1ccccc1)c1ccccc1 (stereo not drawn),0,1,-2,-5,-10
Cc1ccc(S(=O)(=O)N2CCC(C(=O)NNC(=O)c3ccc(F)cc3)CC2)cc1,-1,1,-9,-1,-2
CCOc1cc(/C=C2/C(=O)N(c3ccccc3)N=C2C)ccc1OC(=O)c1cccs1,3,6,1,-5,54*
Cc1ccc(Nc2nnc(SCC(=O)c3ccc(O)cc3O)s2)cc1,8,37*,1,-5,-14
Cc1ccc(N=Nc2c(N)nn(-c3ccccc3)c2N)cc1,4,21,7,0,62*
Cc1cc(C)nc(/N=C(\N)Nc2ccc(OCc3ccccc3)cc2)n1,3,-6,30*,6,39
Cc1ccc(C(=O)Nc2nnc(CC(=O)N/N=C/c3ccc(O)c(O)c3)s2)cc1,18,29*,-7,-15,30
O=C(O)/C=C/c1cn(-c2ccccc2)nc1-c1ccc(-c2ccc([N+](=O)[O-])cc2)o1,-11,27*,0,1,4
COC(=O)CCC(=O)OC1(C)C(=O)C=C2C=C(C3CC3)N(c3ccccc3)C=C2C1=O (stereo not drawn),0,3,0,-1,47*
COc1cc(/C=C2\C(=N)N3N=C(S(=O)(=O)CC(C)C)SC3=NC2=O)ccc1OC(=O)c1ccco1,-3,-6,-7,-7,49*
CCCOc1ccc([C@@H]2C3CN(C(=O)OCC)CC=C3C(C#N)=C(N)C2(C#N)C#N)cc1OC (stereo partly drawn),5,48*,-8,-2,8
CCN(CC)CCN1CCn2c3c(c4cc(C)ccc42)CCCC31 (stereo not drawn),6,1,-3,-2,52*
O=C(O)c1ccc(-c2ccc(/C=N/Nc3ccc([N+](=O)[O-])cc3)o2)cc1,14,47*,24,4,17
CC(C)c1ccc(NC(=O)C2CCCCC2C(=O)O)cc1 (stereo not drawn),-2,-4,-4,-1,-6
COC(=O)[C@@]12CCCCN1[C@H](c1ccc(-c3ccccc3)cc1)[C@H]1C(=O)N(C)C(=O)[C@H]12,0,0,-3,-1,3
O=S(=O)(c1ccc(Oc2ccc(Br)cc2)cc1)N1CCOCC1,2,10,4,2,10
CCOC(=O)c1c(C)n(CC)c2ccc(OC(=O)c3ccc([N+](=O)[O-])cc3)cc12,-1,-7,-6,1,49*
CCOC(=O)CC1(NC(=O)C2CCC(=O)N(CCc3ccccc3)C2)CCCCC1 (stereo not drawn),-3,2,-2,-5,-1
CCCCc1ccc(NC(=S)Nc2ccc(Nc3ccc(OC)cc3)cc2)cc1,13,21,-1,-2,47*
O=c1c2ccccc2nc(N/N=C/c2c(O)ccc3ccccc23)n1O,18,34*,-5,-1,35
COC(=O)/C=C/c1c(C)nc(NCc2ccccc2)nc1Cl,4,2,4,-4,3
